PubChem BioAssay AID488896 (Broad Institute, 2010)
About 3,100 (0.97%) of roughly 320,000 compounds were called active.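 How the source made its calls: active means mean replicate inhibition of at least 70% and a set share of replicates each scoring 70 or more; inconclusive means meets just one of the two criteria; inactive means fails both criteria.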 Shown is part of a subset that was picked to be rich in actives.

Biological target: Scavenger receptor class B member 1 (Mus musculus) (UniProt Q61009)
Test: mouse SR-BI DiI-HDL uptake blockers – ldlA[mSR-BI] cells, fluorescence, single point, primary screen (AID 488896);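 further: 0% = median of neutral control wells and 100% = median of positive control wells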
Conditions: ldlA[mSR-BI] CHO cells, 3 h, at 12.5 µM, stronger effect = higher value

Chain of Scavenger receptor class B member 1 (Mus musculus) (Q61009 whole entry, looked up): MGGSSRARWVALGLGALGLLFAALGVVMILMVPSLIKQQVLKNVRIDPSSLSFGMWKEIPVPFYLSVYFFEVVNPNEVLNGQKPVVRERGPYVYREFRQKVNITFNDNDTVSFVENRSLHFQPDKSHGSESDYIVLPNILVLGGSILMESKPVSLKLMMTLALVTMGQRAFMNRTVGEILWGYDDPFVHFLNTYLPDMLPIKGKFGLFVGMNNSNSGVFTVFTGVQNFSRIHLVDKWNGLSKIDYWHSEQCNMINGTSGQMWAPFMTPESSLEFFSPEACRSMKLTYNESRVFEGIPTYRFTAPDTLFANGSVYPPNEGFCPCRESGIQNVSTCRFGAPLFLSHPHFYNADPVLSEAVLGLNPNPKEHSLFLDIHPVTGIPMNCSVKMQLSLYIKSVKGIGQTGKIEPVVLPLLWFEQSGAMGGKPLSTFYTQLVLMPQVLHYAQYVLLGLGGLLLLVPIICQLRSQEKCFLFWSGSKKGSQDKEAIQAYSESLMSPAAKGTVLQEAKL

inhibition, active:
COc1ccc(-c2nc3c(s2)CCc2onc(-c4ccc(OC)cc4)c2-3)cc1 75.1%, O=C(NCCCO)c1cc2c([nH]c3ccccc32)c(-c2ccc(F)cc2)n1 73.4%, CN(C(=O)c1cccc(NC(=O)Cc2ccc(NC(=O)C3CCCN(C(=O)C4CCCC4)C3)cc2)c1)C1CCC1 (centres undefined) 86.9%, C/C(CC(=O)NC(C)c1ccccc1)=N\NC(N)=S (centres undefined) 86.3%, Nc1nonc1-n1nnc(C(=O)N/N=C/c2cc(Br)ccc2O)c1CSC1=NCCS1 104%, CN=c1scc(-c2cc(OC)ccc2OC)n1/N=C/c1c(C)[nH]c2ccccc12 77.2%, COc1cc(CNC2CCCC2)c(Br)cc1OCc1ccccc1 79.2%, Cc1ccc(NC(=O)c2ccc(Cl)nc2)cc1S(=O)(=O)N1CCOCC1 74.1%, COc1ccc(/C=C/C2=CC(C)(C)NC(=S)N2)c(OC)c1 78.2%, COc1ccc2sc(-c3ccc(N(C)C)cc3)c(C#CCO)c2c1 99.4%, COc1ccc2nc(Nc3nc(-c4ccncc4)cs3)sc2c1 80.2%, C/C(=N\NC(=O)c1ccoc1C)c1ccccc1O 95.2%, C=CCCC(=O)Nc1nc(C)c(-c2csc(Nc3ccc(Cl)cc3)n2)s1 104%, O=[N+]([O-])c1cc(S(=O)(=O)Nc2cccc(Cl)c2)ccc1N=Nc1c(O)[nH]c2ccccc12 101%, COc1cccc(C(=O)Nc2nc3ccc(S(C)(=O)=O)cc3s2)c1 70.8%, CC[C@@H]1Cc2cc(O)ccc2C2=C1c1ccc(O)cc1C[C@H]2CC 76.1%, C/C(=N\NC(=O)c1ccc(NS(=O)(=O)c2cccs2)cc1)c1ccc2ccccc2c1 75.7%, Cn1nc(-c2ccc(Cl)cc2)c2cc(C(=O)NCc3ccco3)sc21 90.1%

inhibition, inactive:
CCC(C)C1(C2CCCC2)NC(=O)NC1=O (centres undefined) -1.25%, C=CCCC(=O)N1C[C@H]2CON(C)[C@H]2C[C@H]1c1cccc(Nc2ccccc2)c1 2.33%, Cc1ccc(Nc2c(O)nc[nH]c2=O)cc1C 4.84%, CC(=O)Nc1ccc(C(=O)Nc2cc(S(=O)(=O)N3CCOCC3)ccc2N2CCOCC2)cc1 -8.12%, O=C(c1cccnc1)N(Cc1ccccc1)C(=O)c1cccnc1 -2.46%, COc1ccc(N=C2C=CC(=O)O2)cc1 -24.8%, CCOc1ccc(C(C)=O)cc1COC(=O)CN1C(=O)NC2(CCCC2)C1=O 28.5%, CCCN(C(=O)COC(=O)CNS(=O)(=O)c1ccc(NC(C)=O)cc1)C1CCS(=O)(=O)C1 (centres undefined) -1.04%, Cc1cc(C)cc(OCC(=O)NC(C)c2ccccc2)c1 (centres undefined) -23.6%, O=[N+]([O-])c1ccc(NS(=O)(=O)c2ccccc2)c(Cl)c1 -84.4%, S=C(Nc1ccccc1)Nc1ccc2ccccc2c1 9.12%, CC(C)(C)OC(=O)N(Cc1ccccc1)Cc1ccc(OCc2cccc(NC(=O)c3ccccc3)c2)cc1 30.4%, O=C(CC1SC(N2CCOCC2)=NC1=O)Nc1ccccc1F (centres undefined) -4.16%, OCC(O)C1OCOC(C(O)CO)C1O (centres undefined) -38.2%, O=C(NN=Cc1ccccc1)c1ccccc1 -4.39%, CN(C(=O)c1cccc(NC(=O)Cc2ccc(NC(=O)C3CCCN(C(=O)C4CC4)C3)cc2)c1)C1CC1 (centres undefined) 70%, CCOc1ccc(C(C)=O)cc1COC(=O)c1cnc(Cl)c(Cl)c1 -10.9%, CCOC(=O)CCC(NC(=O)c1ccc(CNc2nc3cc(C(F)(F)F)ccc3nc2C(=O)OCC)cc1)C(=O)OCC (centres undefined) 43.7%, COc1cc(C2c3cc4c(cc3C(O)C3COC(=O)C23)OCO4)cc(OC)c1OC (centres undefined) -0.16%, O=C(N/N=C/c1cccnc1)c1cc2ccccc2cc1O 25.7%, COc1ccccc1/C=N/Nc1nc(C)c(C(C)=O)s1 24.4%, CC(C)=CCc1ccc(O)c(=O)cc1C(C)C 12.4%, CN(C)c1ccc(C2N(C)C(=O)c3ccccc3N2C)cc1 (centres undefined) -4.86%, CCC(=O)c1ccc(OCC(=O)Nc2ccc(N3CCCCC3)cc2)cc1 35.5%, COc1ccc(-c2c(C)cc3oc(=O)cc(-c4ccccc4)c3c2C)cc1F 68.3%, COC(=O)c1cnc(Nc2cc(C)ccc2OC)c2ccccc12 11.3%, CCOc1cc(NS(=O)(=O)c2ccc(OC)cc2)c(OCC)cc1NC(C)=O -2.12%, O=C(CNC(=O)c1cccnc1)N/N=C/c1cccnc1 -11%, Cc1nc2ccc(N)nc2nc1C 22.1%, CN(CCNC(=O)c1cc2c(-c3ccccc3F)nn(C)c2s1)C1CCCCC1 42%, Cc1ccc(C2=Nc3c(ccc4ccccc34)C(c3ccncc3)=NN2)cc1 2.19%, O=C(O)c1ccc(NN=CC2=C(N3CCOCC3)/C(=C/c3ccccc3)CC2)cc1 -13%, COc1ccc(C(CNC(=O)c2cc(S(=O)(=O)Nc3cccc(C)c3)ccc2C)N2CCCC2)cc1 (centres undefined) -20.9%, Cc1ccc(C)c(S(=O)(=O)N(C)c2ccc(OC(=O)C3CCN(C(=O)c4ccc(F)cc4)CC3)cc2)c1 12.3%, CCOc1cc(C(=O)N(Cc2ccccc2)c2ccc(C)cc2)ccc1OCC(=O)N1CCOCC1 5.71%, CN1CCC(N(C)C(=O)c2ccc(Cl)c(S(=O)(=O)Nc3ccc(Cl)cc3)c2)CC1 -12%, O=C(OC12CC3CC(CC(C3)C1)C2)c1ccc(NCc2cc(O)ccc2O)cc1 5.77%, CN(C)/N=C/c1cc(Cl)cc([N+](=O)[O-])c1O -14.6%, CSCCC(NC(=O)COc1ccccc1)C(=O)N1CCN(c2cccc(C(F)(F)F)c2)CC1 (centres undefined) 13.3%, CCC1CCCCN1C(=S)Nc1ccc(C(C)=O)cc1 (centres undefined) -13.3%, CC1(C)Cc2cccc(OCC(N)=O)c2O1 10.8%, Nc1nc(-c2ccccc2)cc(-c2ccccc2)n1 9.59%, CC(C)(C)C(=O)OCc1nc(-c2ccc(O)c(O)c2)cs1 -7.58%, CC(C)(C)OC(=O)NNc1c2ccccc2nc2ccccc12 23.2%, O=C1C2C3C=CC(C3)C2C(=O)N1c1ncc([N+](=O)[O-])s1 (centres undefined) -8.82%, Cc1cccc(C)c1OC(=O)CSc1nnc(-c2ccccc2)o1 -9.02%, O=C1C(=O)N(c2ccccc2)C(c2ccccc2)C1c1ccccc1 (centres undefined) 3.47%, CC(C)Cc1nnc(N)s1 -10.1%, COc1ccc(C(=O)Cn2nnc(-c3ccc(N4CCOCC4)cc3)n2)cc1OC 33%, O=C1C=C(NS(=O)(=O)c2ccccc2)C(=O)c2ccccc21 -17.2%, O=C(CSc1nc2ccccc2[nH]1)N/N=C/C=C\c1ccccc1[N+](=O)[O-] 4.51%, COc1cc(NC(=O)COc2ccccc2Cl)ccc1NC(=O)C(C)C 49.8%, COc1ccc(CCNC(=O)c2ccc(NC(=O)CC3SC(N4CCCCC4)=NC3=O)cc2)cc1OC (centres undefined) 66.6%, CCOc1cc(CN2CCN(C(=O)CC(C)C)CC2)ccc1OC 1.83%, CCOc1cc(NC(=S)NCCCOC)c(OCC)cc1NC(=O)c1ccco1 28.5%, CN1CCN(c2ccc(S(=O)(=O)Nc3ccccc3)cc2[N+](=O)[O-])CC1 -5.63%, O=C(COc1ccc(/C=N/NC(=O)c2ccc(O)cc2)cc1)Nc1ccc([N+](=O)[O-])cc1 24.6%, COc1ccc(OC)c(-c2csc(NC(=O)COC(=O)C3CC3)n2)c1 29.7%, CCOc1ccc(NC(=O)CN(C)C(=O)CCSc2ccc(F)cc2)cc1OCC 39.6%, O=C(O)c1ccccc1-c1ccccc1C(=O)Nc1nccs1 -17.5%, CCCn1c(C(O)c2ccc(OCC)cc2)nc2ccccc21 (centres undefined) 14%, C=CC(=O)Nc1ccc(Nc2ccnc(Nc3ccc(N4CCN(C)CC4)cc3)n2)cc1 5.16%, CSCCC(NS(=O)(=O)c1ccc(C)cc1)C(=O)N(C)CC(=O)Nc1ccccc1Br (centres undefined) 16.3%, c1ccc(CNc2ncnc3[nH]ncc23)cc1 -13.5%, COc1ccc(S(=O)(=O)N2CCC(C(=O)OCC(=O)c3ccccc3)CC2)cc1[N+](=O)[O-] -14.3%, CC(C)(C)OC(=O)N1CCC(C(=O)Nc2cccc(C(=O)NCCc3ccccc3)c2)CC1 52.6%, Cc1cccc(C=CC(=O)c2ccc(Cl)cc2)c1 0.714%, COC1=NC2=NCCN2C(OC)=N1 -7.98%, CCN1CCC(O)(/C=C/c2ccc(C)cc2)C(C(=O)/C=C/c2ccc(C)cc2)C1 (centres undefined) 24.5%, O=[N+]([O-])c1cc2ccccc2nc1-c1ccccc1 -10.5%, Cc1cc(C(=O)CSc2nc(N)cc(=O)[nH]2)c(C)n1Cc1ccco1 -21.5%, COCCNC(=S)N/N=C/c1c(C)[nH]c2ccccc12 2.4%, Cc1cccc(S(=O)(=O)CC(=O)Nc2nc(-c3ccccc3)cs2)c1 -18%, COc1cc(C(=O)NNC(=O)c2ccc(S(=O)(=O)N3CCCCC3)cc2)cc(OC)c1OC -0.571%, COc1ccc(NC(=O)CCC(=O)Nc2cc(OC)c(NC(=O)c3ccco3)cc2OC)c(OC)c1 58.1%, COc1ccc(CNC(=O)COC(=O)C2=Cc3ccccc3OC2)cc1 -3.54%
